From PubChem
A selection: hits, their analogues and other compounds. The true share with any hit is near 3.3%.
eIF4E 4G PPI: eIF4E–eIF4G protein interaction inhibitors, primary screen, biochemical, uHTS, TR-FRET, eIF4GI fragment | TR-FRET eIF4E-eIF4GI(517-606) binding, 2 h | inhibition, % at 21.7 µM | AID 782, 2007 | actives 0.37% (n = 220,000) | Eukaryotic translation initiation factor 4E (Mus musculus) + Eukaryotic translation …
Target sequence (P63073 whole entry, looked up, the tested form may be a part): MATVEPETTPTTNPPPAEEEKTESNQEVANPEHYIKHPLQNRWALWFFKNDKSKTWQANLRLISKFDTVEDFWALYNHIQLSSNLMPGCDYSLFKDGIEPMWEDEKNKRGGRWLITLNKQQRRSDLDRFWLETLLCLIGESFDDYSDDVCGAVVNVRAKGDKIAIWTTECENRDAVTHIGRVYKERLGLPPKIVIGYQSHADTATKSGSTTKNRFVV
Target sequence (Q04637 whole entry, looked up, the tested form may be a part): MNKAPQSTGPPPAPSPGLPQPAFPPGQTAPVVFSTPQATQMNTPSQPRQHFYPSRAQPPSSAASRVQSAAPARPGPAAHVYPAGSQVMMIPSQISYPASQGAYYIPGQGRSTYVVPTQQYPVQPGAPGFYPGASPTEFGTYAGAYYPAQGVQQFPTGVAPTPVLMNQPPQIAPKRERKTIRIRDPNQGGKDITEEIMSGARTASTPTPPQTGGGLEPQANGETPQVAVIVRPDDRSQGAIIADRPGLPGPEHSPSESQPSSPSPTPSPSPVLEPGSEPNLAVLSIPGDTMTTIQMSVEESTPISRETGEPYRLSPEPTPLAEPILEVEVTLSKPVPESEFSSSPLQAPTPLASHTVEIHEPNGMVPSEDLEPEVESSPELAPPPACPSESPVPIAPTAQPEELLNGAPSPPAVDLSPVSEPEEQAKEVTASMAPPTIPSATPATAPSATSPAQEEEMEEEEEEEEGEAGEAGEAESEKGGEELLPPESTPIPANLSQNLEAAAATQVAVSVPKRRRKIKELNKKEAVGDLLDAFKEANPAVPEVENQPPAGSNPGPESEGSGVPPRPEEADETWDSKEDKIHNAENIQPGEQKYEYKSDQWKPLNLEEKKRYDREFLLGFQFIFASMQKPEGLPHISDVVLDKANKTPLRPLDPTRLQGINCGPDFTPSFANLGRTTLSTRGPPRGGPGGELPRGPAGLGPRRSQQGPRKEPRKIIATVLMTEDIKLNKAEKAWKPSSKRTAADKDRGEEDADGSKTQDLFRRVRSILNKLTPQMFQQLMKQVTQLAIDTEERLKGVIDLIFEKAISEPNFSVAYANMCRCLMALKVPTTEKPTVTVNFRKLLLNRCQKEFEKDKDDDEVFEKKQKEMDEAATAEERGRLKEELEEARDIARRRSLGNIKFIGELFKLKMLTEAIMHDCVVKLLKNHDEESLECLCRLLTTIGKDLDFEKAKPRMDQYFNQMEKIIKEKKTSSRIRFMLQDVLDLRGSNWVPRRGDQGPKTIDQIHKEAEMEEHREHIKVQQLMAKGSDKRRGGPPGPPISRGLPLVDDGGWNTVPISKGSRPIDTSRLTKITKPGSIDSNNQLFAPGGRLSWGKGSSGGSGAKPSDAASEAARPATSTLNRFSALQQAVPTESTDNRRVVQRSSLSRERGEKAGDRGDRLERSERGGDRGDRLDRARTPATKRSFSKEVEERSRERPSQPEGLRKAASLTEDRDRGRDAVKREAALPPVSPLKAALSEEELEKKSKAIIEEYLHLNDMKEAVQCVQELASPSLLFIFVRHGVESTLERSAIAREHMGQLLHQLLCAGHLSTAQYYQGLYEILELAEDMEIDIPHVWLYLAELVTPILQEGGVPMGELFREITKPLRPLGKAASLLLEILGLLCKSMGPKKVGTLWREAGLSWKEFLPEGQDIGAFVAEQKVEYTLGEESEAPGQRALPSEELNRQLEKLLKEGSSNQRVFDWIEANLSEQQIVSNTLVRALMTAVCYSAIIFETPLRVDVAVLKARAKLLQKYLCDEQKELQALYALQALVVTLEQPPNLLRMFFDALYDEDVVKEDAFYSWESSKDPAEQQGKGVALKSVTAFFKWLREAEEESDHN
Mcl1 Bid PPI: Mcl-1/Bid binding inhibitors, primary screen, biochemical, TR-FRET, 1536-well; inhibition, % at 21.7 µM; TR-FRET Mcl-1/Bid-Dy647 peptide binding; actives 0.97% (n = 220,000); AID 1021, 2008; Induced myeloid leukemia cell differentiation protein Mcl-1 (Homo sapiens), Q07820;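 active = compounds that cut the binding signal by more than half at the single screening dose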;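 also: His-tagged Mcl-1 with europium anti-His antibody binding Bid BH3 peptide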
14-3-3 Bad inh: inhibitors of 14-3-3 zeta/Bad binding, primary screen, biochemical, TR-FRET, bovine 14-3-3 zeta; TR-FRET 14-3-3zeta/Dy647-pBad peptide displacement, 1 h; inhibition, % at 21.7 µM; actives 0.71% (n = 220,000); AID 781, 2007;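 active = inhibition above about 70%, limit read from the data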
p47phox inh: p47phox/p22phox peptide binding inhibitors, primary screen, biochemical, uHTS, NADPH oxidase regulatory subunit; Neutrophil cytosol factor 1 (Homo sapiens), P14598; fluorescence polarization, 2 h; inhibition, % at 24.7 µM; actives 0.53% (n = 220,000)
Mcl1 Noxa PPI: Mcl-1/Noxa binding inhibitors, primary screen, biochemical, TR-FRET, 1536-well; TR-FRET Mcl-1/Noxa peptide binding, 2 h; inhibition, % at 21.7 µM; actives 1.5% (n = 220,000); AID 1022, 2008;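 active = compounds that cut the protein-peptide binding signal by more than 50% relative to plate controls in a single-dose test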;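 also: His-tagged Mcl-1 with rhodamine Noxa BH3 peptide and terbium anti-His antibody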
Mcl-1 Bim block: inhibitors of Bim peptide binding to Mcl-1, primary screen, biochemical, bead-based flow cytometry, multiplex; Induced myeloid leukemia cell differentiation protein Mcl-1 (Homo sapiens), Q07820; Bim peptide-Mcl-1 binding; inhibition, % at 10 µM; actives 0.1% (n = 190,000); in the data active = inhibition above about 40%
A number is an active result; 0 = inactive; - = no result given; [ ] = remark or other dose.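 The calls were made as follows, unless noted: active = inhibition above about 30% (limit read from the data); inactive = the rest.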

SMILES	eIF4E 4G PPI	Mcl1 Bid PPI	14-3-3 Bad inh	p47phox inh	Mcl1 Noxa PPI	Mcl-1 Bim block
CCOC(=O)c1c(/N=C/C2C(=O)NC(=S)NC2=O)sc(C)c1C	0	67.0	0	0	0	0
O=C1c2ccccc2C(=O)N1Cc1nc2ccccc2c(=O)n1-c1ccccn1	31.1	0	0	0	0	0
CN1CCC(N(C)c2nc(-c3ccc([N+](=O)[O-])cc3)nc3ccccc23)CC1	0	0	0	0	94.3	0
CN[C@H]1C[C@H]2O[C@@](C)([C@H]1OC)n1c3ccccc3c3c4c(c5c6ccccc6n2c5c31)C(=O)NC4	0	0	0	0	61.9	0
CC(=NCC1CCCO1)c1c(O)n(C2CCCCC2)c(=O)[nH]c1=O (stereo unspecified)	0	0	0	0	0	-
CCOC(=O)C1(CCOc2ccccc2)CCN(Cc2ccc(C)s2)CC1	0	0	0	0	0	0
Cc1ccc(CN2CCN(C)CC2)c(C)c1	0	0	0	0	0	0
CCN(CC)P(=O)(NC(=O)C(Cl)(Cl)Cl)N(CC)CC.[Cl-].[Cl-].[Cl-].[Nd+3]	0	0	0	33.1	0	0
FC(F)(F)c1ccccc1CN1CCN(Cc2ccccc2)CC1	0	0	73.6	0	0	0
CCN(CC)CCNCC(=O)Nc1ccc(Cl)cc1C(=O)c1ccccc1	0	0	85.9	0	0	0
CCN(CC)c1ccc(/C=C2/C(=O)NC(=O)N(CC3CCCO3)C2=O)cc1 (stereo unspecified)	0	0	0	0	0	0
CCCCN1C(=O)/C(=C/C=C/c2ccco2)C(=O)NC1=S	0	76.0	0	0	96.2	0
CC1=NN(c2ccccc2)C(=O)C1/C=C1\C(=O)NC(=O)N(c2cc(C)cc(C)c2)C1=O (stereo unspecified)	0	0	0	0	0	0
CC1=CC(=O)NP(=O)(Oc2ccc3ccccc3c2)N1 (stereo unspecified)	80.6	0	0	0	0	0
C=CCn1c(O)c(C(C)=NCC2CCCO2)c(=O)[nH]c1=O (stereo unspecified)	0	77.5	0	0	0	-
NC12CN3CN(CN(C3)C1)C2 (tested in a mixture with another compound)	0	0	0	0	0	0
Cc1c(C=O)c2ccccc2n1Cc1ccc(F)cc1	0	0	0	0	0	0
CCCN1C2CCCC1CC(NC(C)=O)C2 (stereo unspecified)	0	0	0	0	0	0
O=C1NC(=O)N(Cc2ccc(F)cc2)C(=O)/C1=C\C=C\c1ccco1	0	0	0	0	0	-
CNC(=S)NC1CC2CCCC(C1)N2CC(C)C (stereo unspecified)	0	0	0	39.8	0	0
CCOC(=O)c1c(/N=C/C2C(=O)NC(=S)NC2=O)sc2c1CCC2	0	0	78.2	0	0	0
CCOc1ccc(N2C(=O)NC(=O)/C(=C\c3ccccc3[N+](=O)[O-])C2=O)cc1	0	0	0	0	0	-
COc1ccc(/C=N/N=C(/N)N[N+](=O)[O-])c(OC)c1	0	0	0	0	0	0
Cc1cc2c(C(C)C)c(O)c(O)c(C=O)c2c(O)c1-c1c(C)cc2c(C(C)C)c(O)c(O)c(C=O)c2c1O	33.4[fluorescence artefact?]	99.9	82.0[fluorescence artefact?]	0	117.9	0
Cc1c2ccncc2c(C)c2c1[nH]c1ccccc12	0	0	0	94.7	0	0
SMILES	eIF4E 4G PPI	Mcl1 Bid PPI	14-3-3 Bad inh	p47phox inh	Mcl1 Noxa PPI	Mcl-1 Bim block
C/C(=C/C=C/[C@@H](C)C(=O)O)[C@H]1CN[C@H](C(=O)O)[C@H]1CC(=O)O	0	0	0	0	0	0
Cc1ccc(-c2nn(Cc3ccccc3)cc2C(=O)O)cc1	95.6	0	0	0	0	-
CCC(C)C1NC(=O)C(C(C)=O)=C1O (stereo unspecified)	0	0	0	0	0	-
CN1/C(=C\C=C2C(=O)NC(=S)NC2=O)C(C)(C)c2ccccc21	0	82.4	0	0	0	0
CC(C)(C)C(=O)OCC12CCC(O1)C1(C)C(=O)OCC21 (stereo unspecified)	0	0	0	0	0	0
CCOc1ccc(N2C(=O)/C(=C\c3cccs3)C(=O)NC2=S)cc1	0	0	0	0	66.7	0
C/C(=N\N(C)c1ccccc1)c1c(O)[nH]c(=O)[nH]c1=O	0	0	0	0	0	-
CC1=NN(c2ccccc2)C(=O)C1/C=C1/C(=O)NC(=O)N(c2cc(C)cc(C)c2)C1=O (stereo unspecified)	0	0	74.6	0	0	0
CCN1CCN(Cc2ccc(C)cc2C)CC1	0	0	77.1	0	0	0
O=C1CCCN1c1ccc(S(=O)(=O)O)cc1 (tested in a mixture with another compound)	0	0	0	0	0	0
OC(CCNCCc1c[nH]c2ccccc12)C(F)(F)Cl (stereo unspecified)	0	0	0	0	0	0
Cc1ccc(CN2CCN(Cc3ccccc3F)CC2)cc1	0	0	0	0	0	0
O=C1NC(=S)N(c2ccccc2F)C(=O)/C1=C\c1cccs1	0	0	0	0	86.2	0
CCC(=NCc1cccnc1)c1c(O)n(-c2ccccc2)c(=O)[nH]c1=O	32.1	0	0	0	0	-
O=Cc1c(C(=O)O)n(Cc2ccc(Cl)cc2)c2ccccc12	0	0	0	0	65.0	0
CCC(=NCc1cccnc1)c1c(O)n(-c2ccc(C)cc2)c(=O)[nH]c1=O	0	0	0	0	0	-
N/C(=N\N=C/c1ccc(-c2ccc(O)c(C(=O)O)c2)o1)N[N+](=O)[O-]	33.3[fluorescence artefact?]	0	95.2[fluorescence artefact?]	0	87.3	0
O=c1oc2ccccc2c(O)c1[C@H]1c2ccc(O)cc2Oc2c1c(=O)oc1ccccc21	0	0	0	0	60.7	-
CCCCN(Cc1ccccc1)C1CCN(CCc2ccccc2)CC1	0	0	0	0	50.7	0
CCN(CC)c1ccc(/C=C2\C(=O)NC(=O)N(Cc3ccco3)C2=O)cc1	0	0	0	126.5	0	0
NC1=C([N+](=O)[O-])C(c2ccc3c(c2)OCO3)c2c(c3ccccc3oc2=O)O1 (stereo unspecified)	0	0	0	0	0	-
CCN1CCN(Cc2nnnn2C(C)(C)C)CC1	0	0	74.8	0	0	0
C/C(=N\N1CCN(C)CC1)c1c(O)n(Cc2ccccc2)c(=O)[nH]c1=O	0	0	0	0	0	0
CCc1c(C(=O)NN2C(=O)C3C4CCC(O4)C3C2=O)csc1C (stereo unspecified)	0	0	0	0	0	0
